From PubChem
An excerpt weighted towards active compounds, which were near 11% of everything screened.
FLuc inh-1 – blocks purified firefly luciferase enzyme activity; 76,000 tested, 2.5% active; purified P. pyralis luciferase, luminescence, biochemical; Potency, µM (highest dose often 115 µM), actives largely listed as inhibitors; P08659; also: % is scaled to controls: 0 for no effect and ±100 for the full control effect; nearly all actives have a fitted effect of over 65% in size
Target sequence (P08659 whole entry, looked up): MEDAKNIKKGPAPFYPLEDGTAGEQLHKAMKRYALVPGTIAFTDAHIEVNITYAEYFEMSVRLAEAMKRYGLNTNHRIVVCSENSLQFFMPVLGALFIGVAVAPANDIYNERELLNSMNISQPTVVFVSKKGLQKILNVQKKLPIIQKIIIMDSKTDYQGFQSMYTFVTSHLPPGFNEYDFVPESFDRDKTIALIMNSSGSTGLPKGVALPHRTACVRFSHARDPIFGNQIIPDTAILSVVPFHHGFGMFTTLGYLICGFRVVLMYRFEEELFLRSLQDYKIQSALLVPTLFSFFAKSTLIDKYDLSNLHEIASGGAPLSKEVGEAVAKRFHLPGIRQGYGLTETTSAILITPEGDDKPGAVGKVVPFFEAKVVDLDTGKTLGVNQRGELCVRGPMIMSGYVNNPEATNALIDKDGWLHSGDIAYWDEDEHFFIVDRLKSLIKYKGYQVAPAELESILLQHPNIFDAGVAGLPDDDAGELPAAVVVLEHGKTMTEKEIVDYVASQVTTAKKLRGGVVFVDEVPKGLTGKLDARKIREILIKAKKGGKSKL
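FLuc 10nM, D-luciferin 10uM, ATP 10uM, Mg acetate 10mM, Tris acetate pH 7.5, Tween/BSA; cpd qHTS; enzyme added last; CCD luminescence.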
HEK cytotox – HEK 293 cell cytotoxicity; HEK 293 viability, ATP luminescence (CellTiter-Glo), 48-72 h; Potency, µM (top dose mostly 115 µM), inactives show top-dose activity change, negative = cytotoxicity, usual class: inhibitors; 94,000 tested, 6.6% active; AID 1345083; also: % is scaled to controls: 0 for no effect and ±100 for the full control effect; nearly all actives have a fitted effect of over 60% in size
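ATP-coupled CellTiter-Glo luminescence served as viability read-out, recorded 10 min after reagent addition at room temperature. HEK 293 cells, 250 cells/well, had been incubated with pintool-transferred compound for 48 or 72 hr at 37 degree Celsius.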
hNpr1 antagonist – antagonists of human natriuretic peptide receptor Npr1 | HEK293 hNpr1 GloSensor cGMP, ANP-stimulated luminescence | 76,000 tested, 1.6% active | Potency, µM (titrated, usually from 46.3 µM), for inactives: at the top dose activity change, negative = inhibition, hits mostly inhibitors; calls by dose curve; also: % is scaled to controls: 0 for no effect and ±100 for the full control effect; nearly all actives have a fitted effect of over 60% in size
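HEK293 cells stably expressing human Npr1 and cGMP GloSensor pGS-40F, loaded 2 h with 2% GloSensor reagent, given compound 30 min at room temperature. Luminescence read before and 20 min after 0.1 nM hNppA.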
NIH3T3 tox – cytotoxic compounds in NIH 3T3 cells; NIH 3T3 viability, CellTiter-Glo ATP luminescence, 48-72 h; Potency, µM (doses to about 96.7 µM), inactives show at the top dose activity change, negative = cytotoxicity, hits mostly inhibitors; 94,000 tested, 4.3% active; also: % is scaled to controls: 0 for no effect and ±100 for the full control effect; nearly all actives have a fitted effect of over 55% in size
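NIH 3T3 cells at 400 cells/well received 23 nL of compound by pintool and were incubated 48 or 72 h at 37 °C. Viability was read as ATP-coupled CellTiter-Glo luminescence.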
FLuc SDR no ATP – binders stabilizing firefly luciferase, without ATP; AID 1963318; Potency, µM (highest dose often 32.7 µM), for the others: top-dose activation (signal gain), hits mostly activators; Purified FLuc-C-HiBiT, Nano-Glo HiBiT luminescence, no ATP; 1,300 tested, 7.8% active; shares compounds with FLuc inh-1; also: nearly all actives have a fitted effect of over 55% in size
FLuc SDR ATP – firefly luciferase binding stabilization, ATP added; shares compounds with FLuc inh-1; purified FLuc-C-HiBiT + ATP, HiBiT complementation luminescence; Potency, µM (highest dose often 32.7 µM), for the others: top-dose activation (gain of signal), actives largely listed as activators; 1,300 tested, 8.7% active;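 also: signal reports ligand binding via conformational change of the enzyme rather than luciferase catalysis; % of control where 0% means no effect; nearly all actives have a fitted effect of over 55% in size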
FLuc inh-2 – firefly luciferase enzyme inhibition. purified FLuc-C-HiBiT enzyme, luciferin luminescence. 1,300 tested, 42% active. Potency, µM (titrated, usually from 32.7 µM), without a hit: at the top dose activity change, negative = inhibition, usual class: inhibitors. shares compounds with FLuc inh-1; also: % is scaled to controls: 0 for no effect and ±100 for the full control effect; nearly all actives have a fitted effect of over 70% in size
Starred values were filed as active, the others as inactive; i = inactive; ? = inconclusive; nt = no result given; [ ] = dose if it differs, or a comment. Unless noted, calls follow the shape of the dose curve; as a rule, active = well fitted curve in the direction sought with a large enough effect; inconclusive = small, poorly fitted or top-dose-only effect, or another doubt; inactive = no such curve, though single readings can be large; an effect the other way counts as inactive or inconclusive. Potency is read from the fitted curve at half-maximal effect.

SMILES	FLuc inh-1	HEK cytotox	hNpr1 antagonist	NIH3T3 tox	FLuc SDR no ATP	FLuc SDR ATP	FLuc inh-2
CCCNc1cc(N2CCC(CCC(=O)O)CC2)ncn1	40µM*	4%	3%	2%	15%	9.9µM*	7.9µM*
O=C(NCc1ccc(F)cc1)c1csc(N2CCN(c3ccccc3F)CC2)n1	i	-6%	-6%	-13%	nt	nt	nt
O=[S+]1([O-])NCC2(CCN(CC3CCCCC3)C2)Nc2ccccc21 (centres undefined)	i	?	-9%	?	nt	nt	nt
O=C(Nc1cccc(-c2cscn2)c1)C1CCN(C(=O)C2CCCO2)CC1 (centres undefined)	i	-29%	1%	-4%	nt	nt	nt
Cc1ccc(C2Cn3cnc(C(=O)N4CCC(C(=O)NCc5ccco5)CC4)c3CO2)cc1 (centres undefined)	14µM*	3%	-3%	i	13%	?	?
CC1(Cc2ccc3c(c2)OCO3)CCCN(C(=O)c2ccc3ncsc3c2)C1 (centres undefined)	7.9µM*	45µM*	-23%	-19%	?	18%	?
CCOc1ccc(NC(=O)C2CCN(C(=O)c3ncn4c3COC(c3ccccc3)C4)CC2)cc1 (centres undefined)	13µM*	16%	-5%	i	13%	?	7µM*
O=C(NC1CCN(Cc2cccc(-c3cccs3)c2)CC1)C1CCCC1	nt	-37%	nt	-19%	nt	nt	nt
COc1cccc(-c2cccc(COc3cnc4c(ccn4CC(=O)O)c3)c2)c1	nt	nt	nt	nt	7%[49.3 µM]	5%[49.3 µM]	?
O=C(c1ccc2oc(-c3ccncc3Cl)nc2c1)N1CCOCC1	nt	-24%[172 µM]	nt	-30%[138 µM]	nt	nt	nt
O=C1CCN(S(=O)(=O)c2ccccc2)CCCN(S(=O)(=O)c2ccc3c(c2)CCC3)CCN1	i	?	5%	?	nt	nt	nt
COc1ccc(C(=O)Nc2cc(C)c(O)c(-c3nc4ccccc4s3)c2)cc1OC	nt	nt	nt	nt	21%	13%	?
COCCn1c(=O)c(C(=O)NCCCc2ccccc2)nc2cccnc21	nt	4%	nt	-29%	nt	nt	nt
Cc1cc(C)cc(Nc2nc(C)cc(=O)n2CC(=O)Nc2cccc(Br)c2)c1	i	?	-22%	?	nt	nt	nt
CCN1C(=O)CCc2cc(NC(=O)c3cc(F)cc(F)c3)ccc21	?	?	-3%	?	nt	nt	nt
CN(C)CCNC(=O)c1cccc2c1CCN2C(=O)Nc1ccccc1	3.5µM*	?	?	-4%	17%	1.1µM*	0.7µM*
CN(C)c1ccc(-c2nc3ccccn3c2Nc2ccc3c(c2)OCCO3)cc1	nt	nt	nt	nt	19%	13%	11µM*
CCCCC1CCCN1C(=O)c1coc(COc2cccc(F)c2F)n1 (centres undefined)	i	?	-2%	?	nt	nt	nt
CN(Cc1cccnc1)c1ccc(-c2nc(COc3ccccc3)no2)cn1	7.9µM*	25µM*	10µM*	?	18%	18%	?
Cc1noc(C)c1S(=O)(=O)N[C@@H]1CN(Cc2ccccc2)C[C@H]1CN(C)C	i	i	6%	-2%	nt	nt	nt
O=C1Nc2ccccc2CC12CCCN2Cc1ccc(F)cc1 (centres undefined)	nt	-15%	nt	-10%	nt	nt	nt
COc1cccc(CN2CCNc3cc(Nc4ccccc4)ncc3C2)c1	5.6µM*	40µM*	-18%[70.6 µM]	40µM*	21%[49.3 µM]	15%[49.3 µM]	?
CN(C)c1cccc(C(=O)Nc2ccc3c(N4CCOCC4)ncnc3c2)c1	13µM*	?	-14%	-66%	27%	?	?
O=C(NC1CCN(Cc2cccc(-c3ccc(F)cc3F)c2)CC1)C1CCCC1	nt	-17%	nt	-19%	nt	nt	nt
Cn1c(=O)c2ccnn2c2ccc(C(=O)Nc3ccc4c(c3)OCCO4)cc21	10µM*	35µM*	-27%	-19%	26%	20%	9.9µM*
SMILES	FLuc inh-1	HEK cytotox	hNpr1 antagonist	NIH3T3 tox	FLuc SDR no ATP	FLuc SDR ATP	FLuc inh-2
COCC1CCN(c2ccc(-c3nc(-c4ccccc4C)no3)cn2)C1 (centres undefined)	14µM*	?	?	-25%	14%	16%	?
Cc1ncsc1CN1CCC(N2C(=O)C(OCC3CC3)C23CCCCC3)CC1 (centres undefined)	i	?	-2%	-27%	nt	nt	nt
COCCn1c(=O)c(C(=O)N2CCN(c3ncccn3)CC2)nc2cccnc21	nt	i	nt	-8%	nt	nt	nt
Cc1ccc(C(=O)NC2CC2)cc1-c1ccc2[nH]ncc2c1	nt	nt	nt	nt	17%	12%	-16%
COc1cccc2cc(C(=O)Nc3ccc(CC(=O)O)cc3)c(=O)oc12	nt	nt	nt	nt	2.5µM*	1.8µM*	3.1µM*
COCCNC(=O)c1nc2c(o1)CCN(Cc1cccc(F)c1F)CC2	i	-45%[172 µM]	0%[70.6 µM]	?	nt	nt	nt
CCN1c2cc(C(=O)NCc3ccc(C)cc3)ccc2C(=O)N2CCCCCC21 (centres undefined)	i	?	-8%	?	nt	nt	nt
COc1ccccc1CNC(=O)C1CCN(C(=O)c2ncn3c2COC(c2ccccc2)C3)CC1 (centres undefined)	13µM*	-4%	-3%	i	11%	?	6.2µM*
Cc1ccc(/C=C/c2nc3ccccc3[nH]2)cc1	nt	nt	nt	nt	0.39µM*	0.56µM*	0.044µM*
O=C(c1cc(-c2ccc(F)cc2)nc2ccccc12)N1CCC(c2nc(C3CCOCC3)no2)C1 (centres undefined)	10µM*	?	-8%	?	?	17%	?
CCCNC(=O)C1C(c2cccc(NC(=O)c3ccc(C)cc3)c2)OC(=O)N1Cc1ccc(C)cc1 (centres undefined)	8.9µM*	?	?	?	16%	4.4µM*	4.4µM*
COc1cccc(C(=O)N2CCC(C(=O)N3CCC(c4nc5ncccc5[nH]4)CC3)C2)c1 (centres undefined)	nt	1%	nt	-12%	nt	nt	nt
O=C(Nc1ccc(-c2nc3ccccc3s2)c(O)c1)c1ccccc1F	nt	nt	nt	nt	14%	11%	-16%
O=C(Nc1cccnc1)c1nc2c(o1)CCN(Cc1nccs1)CC2	nt	nt	nt	nt	25%[49.3 µM]	17%[49.3 µM]	?
c1ccc(CCCc2noc(-c3ccc(NCc4ccccn4)nc3)n2)cc1	13µM*	?	?	-18%	10%	8%	-10%
